Here are results for 19 molecules from PubChem BioAssay (EPA / NIEHS).

For orientation: AC50 means the midpoint of the concentration-response curve, whichever way the signal moves.

Calls of active or inactive are those of the source. Rule for the calls: active = hit-call score of the fitted dose curve at least 0.9, where 1 is the maximum; inactive = score below 0.9.

Sequence of Signal transducer and activator of transcription 3 (Homo sapiens) (P40763 whole entry, looked up): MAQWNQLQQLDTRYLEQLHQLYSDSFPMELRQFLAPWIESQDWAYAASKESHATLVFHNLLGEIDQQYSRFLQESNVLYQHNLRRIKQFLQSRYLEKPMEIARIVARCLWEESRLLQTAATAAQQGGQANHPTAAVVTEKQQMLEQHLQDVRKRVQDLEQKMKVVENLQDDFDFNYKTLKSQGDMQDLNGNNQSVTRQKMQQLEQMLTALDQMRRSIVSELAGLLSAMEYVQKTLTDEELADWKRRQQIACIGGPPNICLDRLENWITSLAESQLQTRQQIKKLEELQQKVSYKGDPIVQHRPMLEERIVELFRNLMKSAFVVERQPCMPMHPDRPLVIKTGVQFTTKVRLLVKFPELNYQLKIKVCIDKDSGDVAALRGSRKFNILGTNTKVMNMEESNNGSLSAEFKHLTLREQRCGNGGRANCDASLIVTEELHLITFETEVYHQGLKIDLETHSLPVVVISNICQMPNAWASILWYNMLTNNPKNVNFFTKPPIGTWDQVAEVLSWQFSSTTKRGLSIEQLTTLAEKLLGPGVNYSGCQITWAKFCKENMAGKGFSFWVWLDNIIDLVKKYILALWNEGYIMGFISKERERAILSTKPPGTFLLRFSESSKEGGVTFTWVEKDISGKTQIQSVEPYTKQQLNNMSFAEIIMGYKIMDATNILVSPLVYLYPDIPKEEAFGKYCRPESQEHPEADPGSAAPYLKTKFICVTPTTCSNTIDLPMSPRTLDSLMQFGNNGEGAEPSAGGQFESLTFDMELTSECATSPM

Read-out in the assay: Signal transducer and activator of transcription 3 (Homo sapiens) (UniProt P40763)
The assay is described as follows: LTEA_HepaRG_STAT3: Life Technologies and Expression Analysis (LTEA) Assay for Signal transducer and activator of transcription (STAT3) using HepaRG (AID 2283529). The conditions noted are these: mRNA level, 48 h; actives raise or lower the signal. The method in brief:
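Read-out is STAT3 mRNA level by qRT-PCR, normalized to three housekeeping genes, in human HepaRG liver cells treated for 48 h. Concentrations ran from 100 uM downward in half-log steps; curves were fitted for gain or loss relative to 0.5% DMSO.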
Consider `Clc1ccc(C(Cl)(Cl)Cl)cc1`, for which the outcome was inactive.
On the same count and under the same terms, in the case of `CCCCCCCCCc1ccc(O)cc1` it was “inactive”.
For `NS(=O)(=O)C(F)(F)C(F)(F)C(F)(F)C(F)(F)C(F)(F)C(F)(F)C(F)(F)C(F)(F)F`, the AC50 is 15.2 µM (active).
As for `CC(C)(O)C(=O)Nc1ccc([N+](=O)[O-])c(C(F)(F)F)c1`, the call was inactive.
Same read-out and setting: in the case of `O=C(O)C(F)(F)C(F)(F)C(F)(F)C(F)(F)C(F)(F)F` it was “inactive”.
The same measure, in the same setting: in the case of `O=S(=O)(O)C(F)(F)C(F)(F)C(F)(F)C(F)(F)F` it was “inactive”; in that of `ClC1=C(Cl)[C@]2(Cl)[C@@H]3[C@H]4C[C@H]([C@@H]5O[C@H]45)[C@@H]3[C@@]1(Cl)C2(Cl)Cl`, “inactive”; in that of `Cc1cc2c3c(c1)C(c1ccccc1)=N[C@@H](NC(=O)c1ccncc1)C(=O)N3CC2`, “inactive”.
As to `N#Cc1ccc(N(CC(N)=O)CC(F)(F)F)cc1C(F)(F)F`, the molecule was classed as inactive.
On the same count and under the same terms, in the case of `Cc1ccc(O)c(C)c1` it was “inactive”.
Still for that read-out and setting: in the case of `CCCN(CCC)N=O` it was “inactive”; in that of `CN(C)c1nc(=O)n(C2CCCCC2)c(=O)n1C`, “inactive”; in that of `COS(=O)(=O)OC`, “inactive”.
`CCCCCCOC(=O)c1ccccc1C(=O)OCCCCCC`: the molecule was called inactive.
Consider `O=C(O)C(F)(F)C(F)(F)C(F)(F)C(F)(F)C(F)(F)C(F)(F)C(F)(F)C(F)(F)C(F)(F)F`, for which the AC50 was 79.3 µM (active).
Still for that read-out and setting: as for `CO/C=C(/C(=O)OC)c1ccccc1COc1cccc(C(F)(F)F)n1`, the figure is 3.4 µM (active).
Consider `O=NN(c1ccccc1)c1ccccc1`, for which the result was inactive.
On the same count and under the same terms, in the case of `CCC(C)(CC)c1cc(NC(=O)c2c(OC)cccc2OC)on1` it was “inactive”.
As to `CC#Cc1cc(C)nc(Nc2ccccc2)n1`, the AC50 was 6.11 µM (active).
